# Results reported in PubChem BioAssay AID1259343 (VanderVen Lab, College of Veterinary Medicine, Cornell …, 2017).
# Screen size: about 6,200 compounds; about 2,900 (47%) were called active. The set was probably picked from earlier hits. The list shows a part of the results. Unmarked numbers belong to inactive results. Cut-off read from the data, not from the text of the source: active = inhibition above about 50%; inactive = the rest.
# Assay: Mycobacterium tuberculosis growth inhibition, primary screen (AID 1259343)
# Conditions: inhibition: at 10 µM, stronger effect = higher value; outcome: 10 uM
row,SMILES,inhibition
1,O=C(NC1CC1)N1CCN(Cc2ccc(-c3ccccc3F)s2)CC1,97.6% (active)
2,O=C(O)c1cnc(/C=C/c2cc(Br)cs2)s1,-34.7%
3,O=C(Cc1cccs1)N1CCC(c2nc(-c3ccc(C(F)(F)F)cc3)no2)CC1,67.2% (active)
4,COc1ncc(CN2CCCC(CCc3ccccc3C(F)(F)F)C2)cn1 (stereo not drawn),77.6% (active)
5,c1nc(NN=C2C3CC4CC(C3)CC2C4)c2c3c(sc2n1)CCC3,100% (active)
6,Cc1nc(SCC(=O)N2CCCCC2C)c2c3c(sc2n1)CCCC3 (stereo not drawn),51.5% (active)
7,COc1ccc(-c2noc(CSc3nnnn3C3CCCC3)n2)cc1,41%
8,CC(C)=CCCC(C)[C@@H]1CC[C@]2(C)C3=C(CC[C@@]12C)C1(C)CC[C@H](O)C(C)(C)C1CC3 (stereo partly drawn),49.1%
9,Cc1nc(NC(=O)c2cccc(Br)c2)oc1C,94.3% (active)
10,CC(C)Oc1ccc(CNC(=O)c2ccco2)cc1F,99.8% (active)
11,Clc1ccc(C2CN(Cc3cc(-c4cccnc4)no3)CCO2)cc1 (stereo not drawn),6.33%
12,CC(=O)c1ccc(C(=O)Nc2sc3c(c2-c2nc4ccccc4s2)CCN(C)C3)cc1,83.8% (active)
13,CN1c2ccccc2-c2nc3ccccc3n2C1c1ccco1 (stereo not drawn),24.8%
14,Cc1cccc(-c2ccc(NC(=O)C3CCN(C(=O)CSc4ccncc4)CC3)cc2)c1,74.8% (active)
15,O=C(CSc1ncnc2c1nnn2Cc1ccc(F)cc1)N1CCCCCC1,-40.9%
16,c1ccc(CN2CCN(c3nc(-c4cccnc4)nc4ccccc34)CC2)cc1,26.4%
17,Cc1cc(NC(=O)c2ccco2)n(-c2nc(C)c(C)c(=O)[nH]2)n1,100% (active)
18,O=S(=O)(Nc1ccc(Cl)cc1F)c1ccc(Cl)s1,-6.72%
19,O=C(NN=C1C(=O)c2cccc3cccc1c23)NC1CCCCC1,-1.18%
20,CN(C)c1ccc(Nc2nc3ccccc3n3nnnc23)cc1,11.8%
21,COc1ccc(Cc2[nH]n3c(=O)cc(C)nc3c2-c2ccccc2)cc1,37.9%
22,CCOc1ccc(C(=O)Nc2cc(C)nn2-c2nc(C)cc(=O)[nH]2)cc1,102% (active)
23,Cc1ccn2c(=O)nc(SCc3ccc(Cl)cc3)nc2c1,77.5% (active)
24,CC(C)c1ccc(-c2nnn(CC(=O)NC(C)(C)C)n2)cc1,4.54%
25,CC(C)=CCc1c(O)cc2occ(-c3ccc4c(c3)OCO4)c(=O)c2c1O,68.8% (active)

row,SMILES,inhibition
1,CC1CN(C(=O)c2ccc(NC(=O)C3CC3)cc2)c2ccccc2O1 (stereo not drawn),87.7% (active)
2,Cc1ccc(-c2cnc(C(O)c3ccc(Cl)c(F)c3)[nH]2)cc1 (stereo not drawn),42.2%
3,CC1CCc2[nH]c3c(C(=O)NCC4CN(C)CCO4)cccc3c2C1 (stereo not drawn),39.4%
4,Cc1ccn2c(=O)nc(SCc3cccc(C(F)(F)F)c3)nc2c1,2.92%
5,COCc1cc(C)nc(N/N=C\c2ccccc2[N+](=O)[O-])c1C#N,-18.7%
6,Cc1c(-c2ccccc2)sc2ncn(CC(=O)N3CCCCC3C)c(=O)c12 (stereo not drawn),48.6%
7,CCOP1(=S)C(=C2N(C)c3ccccc3C2(C)C)C=NN1c1ccccc1 (stereo not drawn),27.1%
8,O=C(c1ccccc1)n1sc(=O)c2ccccc21,61.1% (active)
9,Cc1ccc(NC2CCCN(C(=O)c3cccs3)C2)cc1C (stereo not drawn),59.6% (active)
10,c1csc(-c2noc(CN3CCc4sccc4C3)n2)c1,46.9%
11,Clc1cnc(NN=Cc2ccco2)c(Cl)c1,85.9% (active)
12,Fc1cccc(CN2CCN(Cc3ccc(-c4cccnc4)cc3)CC2)c1,46.7%
13,COc1ccc(CCC(=O)Nc2cc(C)nn2-c2nc(C)cc(=O)[nH]2)cc1,101% (active)
14,CC(NC(=O)Nc1cccnc1N1CCCC1)c1ccn(C)c1 (stereo not drawn),-18.1%
15,Cc1nnc(NC(=O)c2ccc(S(=O)(=O)Nc3cccc(C(F)(F)F)c3)o2)s1,66.4% (active)
16,COc1ccc(-c2cc(C(=O)O)sc2C)cc1,67.1% (active)
17,O=[N+]([O-])c1cccc(-c2n[nH]c(=S)o2)c1,91.4% (active)
18,CCn1cc(CNC(=O)CCc2nnc(CCC3CCCCC3)o2)cn1,76.4% (active)
19,CCOC(=O)C(CC)Sc1nnc(NC(=O)c2ccc(Br)cc2)s1 (stereo not drawn),91.5% (active)
20,CC(C)Cc1csc2nc(Cc3cccs3)[nH]c(=O)c12,42%
21,COc1ccccc1N1CCC(CNc2cncc(Cl)n2)C1 (stereo not drawn),85% (active)
22,Cc1ccc(Cn2nc(-c3ccccc3)ccc2=O)cc1,70.6% (active)
23,Cc1ccc(NS(=O)(=O)c2cc(Cl)cc(Cl)c2)cc1,88.4% (active)
24,OC(CCc1ccccc1)C1CCN(Cc2nc(Cc3ccccc3F)no2)CC1 (stereo not drawn),43.5%
25,Brc1ccc2c(c1)CN(Cc1ccc3c(c1)OCO3)CO2,1.53%

row,SMILES,inhibition
1,NC(Cc1ccccc1)c1csc(Nc2cc(Oc3ccccc3)ncn2)n1 (stereo not drawn),inactive
2,Cc1ccc(Cl)c2sc(NCCN(C)C)nc12,36.2%
3,Nc1cc(S(=O)(=O)N2CCCCC2)ccc1Oc1ccc(Cl)cc1,16.6%
4,C(=Nn1c(-c2ccc3c(c2)OCCO3)csc1=NCCc1ccccc1)c1ccccn1,30.9%
5,Cc1cc(=O)[nH]c(-n2nc(-c3cccs3)cc2NC(=O)COc2ccccc2F)n1,-30.7%
6,CCN(CCS(=O)(=O)c1cc(Cl)ccc1Cl)CC(=O)NC(C)C,-1.76%
7,COc1ccc(C(C)NC(=O)Cc2ccccc2Cl)cc1F (stereo not drawn),74.1% (active)
8,c1cc(NC2CCCCCCC2)cc(-n2ccnc2)c1,56% (active)
9,CC1CCC(C(C)C)C(OC(=O)Cn2c(-c3ccccc3)[n+](C)c3ccccc32)C1 (stereo not drawn),36.3%
10,Cc1nn2c(nc(NC3CCCC3)c3ccccc32)c1Cl,13.2%
11,Cc1ccc(CNC(=O)N(C)Cc2cccs2)cc1F,74.8% (active)
12,CCCN(C)c1cc(Oc2ccc(C)cc2)ncn1,25.2%
13,CCOc1c(Br)cc(C=CC(=O)c2ccc(OC)cc2)cc1OC,14.3%
14,CCn1cc(CN2CCC(C(=O)Nc3ccc(Oc4ccccc4F)cc3)CC2)cn1,inactive
15,CC(C)Cc1nnc(NC(=O)c2cccc(C#N)c2)s1,20.8%
16,CN(C)c1cccc(C(=O)NCC2COc3ccccc3C2)c1 (stereo not drawn),13.6%
17,O=C(O)c1ccc(Oc2cc(Cl)ccc2Cl)cc1,45.5%
18,Nc1nc(COc2ccc(Cl)cc2Cl)cs1,87.6% (active)
19,O=C(NN=Cc1ccco1)c1cc(Br)ccc1O,98.8% (active)
20,CC(C)C1Oc2ccccc2C2CC(c3ccccc3)=NN21 (stereo not drawn),63.4% (active)
21,N#CC(C(=O)COc1cc(F)ccc1F)c1nc2ccccc2s1 (stereo not drawn),91.5% (active)
22,Clc1cccc(N2CCN(C3CCCN(Cc4ccc5nsnc5c4)C3)CC2)c1 (stereo not drawn),75.5% (active)
23,CCCc1ccc(NC(=O)c2cnc(C)cn2)cc1,100% (active)
24,CCOC(=O)C(C#N)=CNc1nc2c(s1)CC(C)CC2 (stereo not drawn),23.7%
25,CC(C)(C)OC(=O)CSc1ncnc2sc3c(c12)CCCC3,75.3% (active)

row,SMILES,inhibition
1,O=C(O)Cc1ccc(NC(=O)c2cccc(Br)c2)cc1,89.2% (active)
2,COc1cccc(-n2cc(CN(C)Cc3cc4ccccc4[nH]3)cn2)c1,41.5%
3,O=C1NC(=O)C(Nc2ccc(I)cc2)S1 (stereo not drawn),27.9%
4,CC(NC(=O)c1cccs1)c1ccc(Cl)s1 (stereo not drawn),-37.7%
5,CC1(C)CN=c2s/c(=C\c3ccc(Cl)cc3)c(=O)n2C1,31.2%
6,CN(Cc1ccsc1)C(=O)c1cccc2c(=O)c3ccccc3[nH]c12,43.6%
7,Cc1ccccc1C1CCCN(Cc2nc(CC3CC3)no2)C1 (stereo not drawn),17%
8,Cc1cc(N2CCCC2)ccc1NC(=O)c1cccc(NC(=O)OC(C)(C)C)c1,20.1%
9,FC(F)(F)c1ccc(Oc2ccc3c(C4CC4)noc3n2)cn1,92.3% (active)
10,NC(=O)C1(N2CCCCC2)CCN(c2nc(-c3ccc(Cl)cc3Cl)cs2)CC1,-20.2%
11,CC(C)OC(=O)c1ccc(COc2ccc(C(C)(C)C)cc2)o1,75.8% (active)
12,CC(NS(=O)(=O)Cc1cccc(C(F)(F)F)c1)c1cccc(Br)c1 (stereo not drawn),25.3%
13,N#Cc1cccc(NC(=O)NCc2cc(F)cc(F)c2)c1,-9.78%
14,O=S(=O)(c1cc(Br)ccc1Br)N1CCc2ccccc21,102% (active)
15,Cc1sc2ncnc(SCC(=O)c3ccc(Cl)s3)c2c1C,13.9%
16,CC(C)CCNC(=O)CSc1nc2ccccc2o1,6.9%
17,CN(CC1Cc2ccccc2O1)C(=O)Nc1nc(-c2ccccc2)ns1 (stereo not drawn),4.41%
18,CCCC(C)NC(=O)CSc1nnc(-c2ccc(Cl)cc2)o1 (stereo not drawn),95.8% (active)
19,CC(=O)Nc1cccc(CNc2ccc(Br)cn2)c1,2.55%
20,COc1cccc(C=CC(=O)c2cccc(N3CCOCC3)c2)c1,44.4%
21,CN1CCc2c(sc(NC(=O)c3ccc(F)cc3)c2-c2nc3ccccc3s2)C1,31.8%
22,N#Cc1nc(COc2ccc(Br)cc2)oc1NCCCn1ccnc1,62.4% (active)
23,N#CC(=Cc1ccc(Sc2ccccc2)o1)C(=O)NC1CCCCC1,92.9% (active)
